Mtb hypoxia inh = inhibitors of hypoxia-regulated fluorescent reporter in Mycobacterium tuberculosis | M. tuberculosis hypoxia-regulated fluorescent reporter, fluorescence | fluorescence inhibition, % (no concentration beside the values) | 0.1% of 300,000 active | AID 1159583; in the data active means fluorescence inhibition mostly above about 23%, no sharp cut-off; inactive means mostly below about 17%
Rv3671c inh = Rv3671c (M. tuberculosis) protease inhibition. P9WHR9. inhibition, % at 5.96 µM. 0.048% of 320,000 active. AID 2606; in the data active means inhibition above about 38%;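 further: extracellular domain of Rv3671c used as enzyme; 0% = enzyme with DMSO and 100% = no enzyme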
Mtb UGM inh = inhibitors of M. tuberculosis UDP-galactopyranose mutase; P9WIQ1; purified UGM, fluorescence polarization probe displacement; inhibition, % at 10 µM; 0.06% of 320,000 active; in the data active means inhibition above about 10%, passing the limit was not always enough; inconclusive means no clear call, values can overlap the other calls
RecA intein inh = inhibitors of M. tuberculosis RecA intein splicing. AID 2221. 0.75% of 290,000 active. inhibition, % (test concentration not listed). cell-free RecA intein splicing, fluorescence. P9WHJ3; in the data active means inhibition above about 30%; inconclusive means no clear call, values can overlap the other calls;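 further: 0% = vehicle wells and 100% = reference inhibitor control wells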
Target sequence (P9WHJ3 whole entry, looked up): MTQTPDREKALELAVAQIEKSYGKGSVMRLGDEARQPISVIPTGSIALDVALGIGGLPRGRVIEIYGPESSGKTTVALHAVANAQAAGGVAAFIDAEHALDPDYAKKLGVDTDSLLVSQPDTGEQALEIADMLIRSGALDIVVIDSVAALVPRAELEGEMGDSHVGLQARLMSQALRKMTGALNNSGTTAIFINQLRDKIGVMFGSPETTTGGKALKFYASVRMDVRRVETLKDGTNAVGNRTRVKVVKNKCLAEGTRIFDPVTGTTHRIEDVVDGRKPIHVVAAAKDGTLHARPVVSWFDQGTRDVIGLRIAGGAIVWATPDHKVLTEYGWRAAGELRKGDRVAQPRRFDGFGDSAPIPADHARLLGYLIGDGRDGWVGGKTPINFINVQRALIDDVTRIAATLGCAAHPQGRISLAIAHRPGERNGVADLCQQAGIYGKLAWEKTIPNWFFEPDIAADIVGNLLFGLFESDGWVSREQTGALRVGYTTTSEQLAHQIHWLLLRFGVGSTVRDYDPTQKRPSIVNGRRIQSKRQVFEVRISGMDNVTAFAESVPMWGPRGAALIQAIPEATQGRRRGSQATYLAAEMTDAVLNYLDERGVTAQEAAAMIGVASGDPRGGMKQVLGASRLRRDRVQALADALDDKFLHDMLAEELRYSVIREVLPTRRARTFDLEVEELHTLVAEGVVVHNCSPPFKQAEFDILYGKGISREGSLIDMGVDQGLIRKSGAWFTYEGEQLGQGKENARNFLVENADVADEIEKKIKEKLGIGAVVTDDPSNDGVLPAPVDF
Mtb betalactam = beta-lactam sensitization of Mtb H37Rv; M. tuberculosis H37Rv growth with meropenem, percent inhibition; inhibition, % at 25 µM; 0.27% of 330,000 active; AID 434955; call rule not given here;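 further: growth measured after seven days incubation then overnight dye step; 0% = bacteria only wells and 100% = bacteria with antibiotic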
The depositor's hits bear a star; ? = inconclusive; / = not tested or not shown. Most compounds without a hit are left out; they make up all but 0.77% or so of the library.

SMILES | Mtb hypoxia inh | Rv3671c inh | Mtb UGM inh | RecA intein inh | Mtb betalactam
COc1ccccc1/C=C1/C(=O)N(c2ccccc2)N=C1C | / | -138.2 | -3.2 | 58.0* | -0.9
CC1OC(OC2C(COC3OC(CO)C(O)C(O)C3O)OC(OC3CC[C@]4(C)C(CC[C@@]5(C)C4CC=C4C6CC(C)(C)CC[C@]6(CO)C(O)C[C@]45C)C3(C)C)C(O)C2O)C(O)C(O)C1O (some centres not stated) | -0.7 | / | / | / | /
Cc1ccc(C2(C)NC(=O)N(CC(=O)N3c4ccccc4NC(=O)CC3C)C2=O)cc1 (configuration not stated) | 13.1* | 5.0 | -2.9 | / | 1.9
O=C1C2=C(NC(=S)NC2c2ccc(Cl)cc2)NC(c2ccc(Cl)cc2)N1c1ccc(Cl)cc1 (configuration not stated) | 0.2 | 0.3 | 0.0 | 36.8* | -1.2
O=C(Nc1ccccc1)Nc1ccccc1NS(=O)(=O)c1cccs1 | 11.9 | -6.6 | -0.6 | 4.2 | 1.2
O=C(Oc1cccnc1)c1ccco1 | 8.6 | 3.3 | -2.3 | 0.8 | -7.7
N#CCn1c(CCl)nc2ccccc2c1=O | / | 6.1 | 2.4 | 38.0* | 94.1
C#CCOCCOCCOCCNc1nc(N2CCN(C(=O)C(CCCCN)n3cc(CCCC)nn3)CC2)nc(N2CCN(C(=O)C(C(C)C)n3cc(CCO)nn3)CC2)n1 (configuration not stated) | 7.7 | / | / | / | /
CCOc1cc(/C=C2/C(=N)N3C(=NC2=O)SN=C3S(=O)(=O)C(C)C)ccc1OC(=O)c1ccco1 | -2.5 | -10.9 | -1.3 | 31.8* | 11.1
Nc1ccc2nc3c(=O)n(CCc4ccccc4)c(=O)[nH]c3nc2c1 | -3.0 | -24.1 | ? | -189.1 | -5.4
Cc1nn(-c2ccccc2)c(Cl)c1C(=O)NCC1CCCO1 (configuration not stated) | 0.6 | -6.8 | 14.0* | / | 1.4
COC(=O)C1=C(c2cc3ccccc3s2)CC2CCC1N2C(=O)N1CCCCC1 (configuration not stated) | 3.4 | / | / | / | /
CCOC(=O)C1CCN(C(=O)C2CCN(c3ncnc4c3nc3n4CCCCC3)CC2)CC1 | -10.0 | 3.3 | 2.2 | -6.0 | 49.8
CC#CCN1c2ccccc2[C@]23CC(C(=O)OC)N=C2NC(C(=O)OC)=C(C(=O)OC)C13 (some centres not stated) | 10.9 | / | / | / | /
C#Cc1ccc(C2C=C(C(=O)O)OC(OCCCCO)C2)cc1 (configuration not stated) | 4.3 | / | / | / | /
CCCc1c(-c2ccc(O)cc2)nn(-c2ccc(O)cc2)c1-c1ccc(O)cc1 | / | -4.5 | 0.5 | 50.8* | 1.4
COC(=O)C1=C(c2cccc(OC)c2OC)CC2CCC1N2C(=O)N1CCC(O)CC1 (configuration not stated) | 6.0 | / | / | / | /
C=CCOC(=O)C(=O)C=Cc1ccc2c(c1)Cc1ccccc1-2 | 16.6 | / | / | / | /
O=C(COC(=O)c1ccc([N+](=O)[O-])o1)NC1CCCC1 | / | -11.3 | 21.4* | / | 84.7
C/C(CC(=O)Nc1cc(Cl)ccc1Cl)=N\NC(=O)COc1cccc(C)c1 | / | -19.1 | 0.2 | 5.1 | 5.8
O=C(Cn1nnc(-c2ccccc2Cl)n1)Nc1cccc(S(=O)(=O)N2CCCC2)c1 | 4.6 | -42.1 | -0.5 | / | 1.2
CCOC(=O)C1C2COc3ccccc3C2N2C(=O)N(c3ccc(OC)cc3)C(=O)[C@]12C (some centres not stated) | -1.9 | / | / | / | /
C=CCOc1ccc(/C=C2\C(=N)N3N=C(S(=O)(=O)CC)SC3=NC2=O)cc1OC | 47.6* | -3.7 | 1.0 | 1.5 | 9.9
CCOc1ccc(N2C(=O)NC(=O)C(=Cc3ccc(N4CCCCC4)o3)C2=O)cc1 | 40.0* | / | / | / | /
O=C(CCCCO)CCCCCCCCC1NC(CO)C(O)C1OC1OC(CO)C(O)C(O)C1O (configuration not stated) | 8.4 | / | / | / | /
SMILES | Mtb hypoxia inh | Rv3671c inh | Mtb UGM inh | RecA intein inh | Mtb betalactam
CCOc1cc(C(=O)NCCN2C(=O)SC(=Cc3cccnc3)C2=O)cc(OCC)c1OCC | -0.4 | / | / | / | /
CC=C(C)C(=O)NCCN1C2=NCC(Cc3ccccc3)N2CC1Cc1ccc(OC)cc1 (configuration not stated) | -0.9 | / | / | / | /
CCN(CC)c1ccc(C(=C2C=CC(=[N+](CC)CC)C=C2)c2ccc(N(CC)CC)cc2)cc1 | 100.2* | / | / | / | /
O=C(Nc1ccc(Cl)c(C(F)(F)F)c1)C1CC=CC2CCN(Cc3ccc(Cl)c(Cl)c3)C(=O)C21 (configuration not stated) | 9.6 | / | / | / | /
C/C(CC(=O)Nc1cc(C)ccn1)=N\NC(=O)c1ccc(C)cc1 | / | 2.9 | -0.1 | 61.5* | 9.3
COC1=C(Nc2ccc(OC)cc2)C(=O)c2ccccc2C1=O | -9.5 | -29.6 | 2.1 | 5.7 | 5.1
O=C(Oc1cccc(-n2cnnn2)c1)c1ccco1 | / | 10.5 | -0.6 | 43.0* | -9.9
Oc1ccccc1N=Cc1sc2ccccc2c1Cl | 36.7* | -3.6 | -0.1 | 2.0 | 95.7
O=S(=O)(Nc1cc(Sc2cccc3cccnc23)c(O)c2ccccc12)c1ccc(F)cc1 | / | -73.4 | -1.3 | 11.7 | 100.5
O=C1NC(=O)N(c2ccc3c(c2)OCO3)C(=O)C1=Cc1ccc(N2CCCC2)o1 | 40.1* | / | / | / | /
Cc1ccc(C)c(NC(=O)CN2C(=O)NC(C)(c3ccc4c(c3)OCCO4)C2=O)c1 (configuration not stated) | 33.9* | -9.1 | 0.0 | / | -3.2
CCN(CC)c1ccc(/C=C2\C(=O)NC(=S)N(C)C2=O)o1 | 58.4* | -15.3 | -6.6 | -2.1 | 94.8
CN1C(=O)C2C(C3CC3)N3C(=O)CN(CC4CC4)C(=O)[C@@]3(C)C2C1=O (some centres not stated) | 8.7 | / | / | / | /
CCOC(=O)CSCC(=O)N1N=C(c2cccs2)CC1c1ccc(F)cc1 (configuration not stated) | 7.5 | 6.8 | 0.7 | 32.4* | 72.8
CCc1[nH]nc2c1C(c1ccncc1)C(C#N)=C(N)O2 (configuration not stated) | -10.8 | -8.1 | 3.8 | 25.4 | 7.3
CC(=O)N(C)C1=C(N2CCOCC2)C(=O)c2ccccc2C1=O | 17.7 | -31.4 | -2.3 | 32.2* | 64.0
CCCCCn1c(=O)c2ccccc2n2c(CCl)nnc12 | 22.8 | -2.4 | 2.2 | / | 90.1
CCOc1cc(C2C(C#N)=C(N)Oc3n[nH]c(CC)c32)ccc1OCCN1CCOCC1 (configuration not stated) | / | 1.4 | 1.2 | 50.3* | -3.5
Cc1cc(C(=O)c2ccccc2)c(NC(=O)CN2CCOCC2)s1 | -4.3 | -2.3 | -0.2 | 0.1 | 3.5
O=C(Nc1cccc(OC(=O)c2ccc(Br)o2)c1)c1ccccc1 | 4.1 | 9.9 | 0.5 | 43.2* | -3.5
Cc1ccc(-c2cc3c(nn2)-c2ccccc2C3=O)cc1 | 0.4 | 5.0 | 1.5 | 12.2 | 58.6
CCOC(=O)C1C2COc3ccccc3C2N2C(=O)N(c3ccc(C(F)(F)F)cc3)C(=O)[C@@]12C (some centres not stated) | -6.2 | / | / | / | /
CN(C)c1ccc(C=Cc2cc[n+](C)c3ccccc23)cc1 | 21.2 | / | / | / | /
O=C(CSc1nc2ccccc2nc1N1CCOCC1)N1CCN(c2ccccc2)CC1 | 17.1* | 2.5 | -0.9 | 9.9 | 99.5
CCN(CC)C(=O)CSc1nnc2nnc3cc(Cl)ccc3n12 | / | -8.0 | 1.8 | 42.4* | 96.9
N=C1/C(=C\c2ccc(OC(=O)c3ccc(F)cc3)cc2)C(=O)N=C2SC(N3CCOCC3)=NN12 | -1.2 | 4.2 | -0.1 | 39.3* | 3.9
COc1ccc(C(=O)Nc2c(O)ccc3ccccc23)cc1 | 1.5 | -5.1 | 2.6 | -0.3 | 34.2
NC(=O)C1CC2(CC(c3cccc(NC(=O)C4CCC(=O)N4)c3)=NO2)CN1C(=O)c1ccccc1 (configuration not stated) | 6.8 | / | / | / | /

Source: PubChem
